This note sets out measurements from PubChem BioAssay (NCI).

The panel holds about 83,000 compounds, 20% with a hit somewhere; the sample as a whole holds those more often.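 Growth was measured after 48 h exposure to one concentration of compound in 96-well plates. Values under 10 count as active.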 Activity calls are given as the source filed them.

The test system of the assay is LOX IMVI melanoma. Put plainly: NCI-60 one-dose screen, 48 h (100 = growth as untreated, 0 = no growth, -100 = all killed). To be noted: 10 µM unless noted. How it is done: Growth inhibition of the LOX IMVI human tumor cell line is measured as a screen for anti-cancer activity. Cells are grown in 96 well plates and exposed to the test compound for 48 hours. Compounds are tested at a single concentration, which is 10^-5 M for most compounds. The reported endpoint is percent growth (GI% or GIPRCNT), where numbers from 0 - 100% represent growth inhibition, and numbers from -100% - 0 represent cell death. For example, a value of 40 represents 60% growth inhibition. A value of 0 means no net growth occurred over the course of the experiment. A value of -40 indicates 40% of cells at the beginning of the experiment died by the end of the experiment. A value of -100 means all cells are dead at the end of the experiment.
NCI-60 Human Tumor Cell Lines Screen was performed using the standard one-dose NCI protocol, which is described in more detail at https://dtp.cancer.gov/discovery_development/nci-60/default.htm.
Compounds with GIPRCNT values below 10 were considered active. Activity score was based on GIPRCNT using the following formula: […]
Score is 0 for GIPRCNT values of 100 or above, 50 for GIPRCNT values of 0, and 100 for GIPRCNT values of -100.
Regarding `Nc1c(C(=O)Nc2ccc(Cl)cc2)sc2nc(-c3cnccn3)cc(-c3cccs3)c12`, the growth was -16.8% (active). Regarding `c1ccc(CNc2ncnc3ccc(-c4cnc5[nH]ncc5c4)cc23)cc1`, the growth was 52.7% (inactive). As for `N[C@@H](Cc1cn(-c2ccnc3ccccc23)nn1)C(=O)O`, the growth is 102% (inactive). Then `Cc1ccc2ccc3ccc(C)nc3c2n1.Cc1ccc2ccc3ccc(C)nc3c2n1.Oc1c(Cl)cc(Cl)c2ccc(CN3CCCCC3)nc12.[Ru]`, with -91.2% (active); and `CCOc1ccc([C@H]2C(C(=O)c3ccc(Cl)cc3)C3(N[C@@H]2c2ccccc2)C(=O)Nc2ccc(Br)cc23)cc1` (stereo not given in full), with -36.2% (active).

Consider `[Cl][Ru].c1ccc(-c2cc(-c3ccccn3)nc(-c3ccccn3)c2)cc1.c1ccc(-c2ccnc3c2ccc2c(-c4ccccc4)ccnc23)cc1`, for which the growth is -71.4% (active). Then `O=C1c2c(c3c4cc(Br)ccc4[nH]c3c3ccc4ccccc4c23)C(=O)N1CCO`, with 66.4% (inactive); and `CN1CCN(Cc2ccc(NC(=O)c3cncc(C#Cc4cnc5[nH]ncc5c4)c3)cc2C(F)(F)F)CC1`, with 2.34% (active). As for `Cc1[nH]nc2ncc(C#Cc3cncc(C(=O)Nc4ccc(CN5CCN(C)CC5)c(C(F)(F)F)c4)c3)cc12`, the growth was -23.4% (active). In the case of `OC1CCN(CCCOc2c3ccccc3nc3c2oc2ccccc23)CC1`, the growth was -63.3% (active).

Consider `CCN1C(=S)N(CC)C2C1N=C(SC)N2/N=C/C=C/c1ccccc1[N+](=O)[O-]` (stereo not given), for which the growth is 116% (inactive). For the molecule `CC(=O)Oc1ccccc1C(=O)Nc1ccc(C(=O)/C=C/c2cccs2)cc1`, the growth was 100% (inactive). Take `CC(C)NC(=O)c1cc(-c2ccc(NC(=O)Nc3ccc(N4CCOCC4)c(C(F)(F)F)c3)cc2)nc2cccnc12`: the growth was 47.9% (inactive). As for `CCCSc1nc(Nc2ccc(/C(C)=N\NC(N)=S)cc2)c(C#N)c(-c2ccc(OC)cc2)n1`, the growth is 68% (inactive). Regarding `CCN1CCN(S(=O)(=O)c2oc(-c3ccc(Cl)cc3)nc2C#N)CC1`, the growth is -89.2% (active). Then `COc1cc2nc(-c3ccc(Cl)cc3)cc(OCCCNCC3CCCO3)c2cc1OC` (stereo not given), with -47.8% (active). For `Oc1c(Cl)cc(Cl)c2ccc(CN3CCCCC3)nc12`, the growth is 31.7% (inactive).

Regarding `C=CCSc1ccc2c(c1)C(N1CCNCC1)=Nc1ccccc1O2`, the growth is 51.5% [8.25 µM] (inactive). In the case of `CC(=O)Nc1cc(F)cc(-c2ccc3[nH]cc(-c4ccccc4)c3n2)c1`, the growth was -62.4% (active). In the case of `C/C(=N/NC(N)=S)c1ccc(Nc2nc(SCC(C)C)nc(-c3ccc(F)cc3)c2C#N)cc1`, the growth is -20% (active). For `Fc1ccc(-c2cc3nc(C(Cl)Cl)nc(-c4ccc(Cl)cc4)n3n2)cc1`, the growth is 70.9% (inactive). As to `O=C(CSc1nc2sc3c(c2c(=O)n1-c1ccc(Cl)cc1)CCCC3)NNC(=O)Nc1cccc(C(F)(F)F)c1`, the growth was -17% (active). For `CCOC(=O)c1csc(NC(=O)CSc2nc3sc4c(c3c(=O)n2-c2ccc(Cl)cc2)CCCC4)n1`, the growth was 56.5% (inactive). As for `N[C@@H](Cc1cn(-c2c3ccccc3nc3ccccc23)nn1)C(=O)O`, the figure is 106% (inactive); as for `COc1cc2nc(-c3ccc(C(F)(F)F)cc3)cc(OCCCNCC3CCCO3)c2cc1OC` (stereo not given), -13.4% (active). As for `N#Cc1nc(-c2ccccc2)oc1S(N)(=O)=O`, the growth was 10.5% (inactive). In the case of `NC(=O)c1cc(-c2ccc3ncnc(N4CCc5cc(F)c(Cl)cc54)c3c2)cnc1N`, the growth was 24% (inactive).

Turning to `N/C(=N\c1nc2c(Br)cccc2s1)C(Br)Br`, the growth was -84.9% (active).

In the case of `COc1cc(-c2nc3ccc(-c4nnc(SCC(=O)Nc5ccc(C(C)=O)cc5)o4)cc3[nH]2)cc(OC)c1OC`, the growth is 108% (inactive).

`CS(=O)(=O)c1ccc(-c2nc3ccccn3c2C=Nc2ccc(Cl)cc2)cc1`: the growth is -59.2% (active).

On to `CC(=O)Oc1ccccc1C(=O)Nc1cc(C(C)C)ccc1C`, for which the growth is 12.4% (inactive).

With `COc1ccc(-c2csc(N/N=C/c3c(-c4ccc(S(C)(=O)=O)cc4)nc4ccccn34)n2)cc1`, the growth was 126% (inactive). As for `Cc1cccc2sc(/N=C(\N)C(Br)Br)nc12`, the growth is -86% (active).

For `Clc1ccc2oc3c(NCCCN4CCOCC4)c4ccccc4nc3c2c1`, the growth was -53.1% (active). As for `O=c1/c(=C\c2ccc(-c3ccccc3)o2)sc2nc(-c3ccccc3)nn12`, the growth was 95.9% (inactive).

Consider `O=C(O)CCCCCN1C(=O)/C(=C/c2ccc(O)c(O)c2)SC1=S`, for which the growth was 108% (inactive). On to `Cn1cc(-c2cc(N)n3nc(-c4cn(C)c5ccc(F)cc45)cc3n2)c2cc(F)ccc21`, for which the growth was -61.9% (active). As to `CCOC(=O)c1c(Nc2ccccc2)nn2c(-c3ccco3)c(C#N)cnc12`, the growth is 81.4% (inactive). For `COc1ccc(NC(=O)c2sc3nc(-c4cnccn4)cc(-c4cccs4)c3c2N)cc1`, the growth was 18.4% (inactive). Then `CC(C)(O)c1cncc(-c2ccc3ncnc(N4CCc5cc(F)c(Cl)cc54)c3c2)c1`, with 12.2% (inactive).
